From ChEMBL document CHEMBL3988442, “University of Dundee, Small-Polar-MMV Screening Library” (2021)
For some of these results: Results with a measured potency or affinity are listed apart.

Experiments:
Set-up in all cases: scale not given: direction of the effect not stated beside the values
[1] = molecular target: Protein translocase subunit SecA (Escherichia coli (strain K12)) (UniProt P10408); assay: Assay to Identify E. coli SecA ATPase Inhibitors; type: functional; conditions: 30 µM
[2] = molecular target: T1, Ubiquitin-activating enzyme e1, putative (Leishmania donovani (strain BPK282A1)) (UniProt E9BSI1); assay: Leishmania donovani Ubiquitin Activating Enzyme (LdE1); type: functional; conditions: 30 µM
T1 sequence (whole entry): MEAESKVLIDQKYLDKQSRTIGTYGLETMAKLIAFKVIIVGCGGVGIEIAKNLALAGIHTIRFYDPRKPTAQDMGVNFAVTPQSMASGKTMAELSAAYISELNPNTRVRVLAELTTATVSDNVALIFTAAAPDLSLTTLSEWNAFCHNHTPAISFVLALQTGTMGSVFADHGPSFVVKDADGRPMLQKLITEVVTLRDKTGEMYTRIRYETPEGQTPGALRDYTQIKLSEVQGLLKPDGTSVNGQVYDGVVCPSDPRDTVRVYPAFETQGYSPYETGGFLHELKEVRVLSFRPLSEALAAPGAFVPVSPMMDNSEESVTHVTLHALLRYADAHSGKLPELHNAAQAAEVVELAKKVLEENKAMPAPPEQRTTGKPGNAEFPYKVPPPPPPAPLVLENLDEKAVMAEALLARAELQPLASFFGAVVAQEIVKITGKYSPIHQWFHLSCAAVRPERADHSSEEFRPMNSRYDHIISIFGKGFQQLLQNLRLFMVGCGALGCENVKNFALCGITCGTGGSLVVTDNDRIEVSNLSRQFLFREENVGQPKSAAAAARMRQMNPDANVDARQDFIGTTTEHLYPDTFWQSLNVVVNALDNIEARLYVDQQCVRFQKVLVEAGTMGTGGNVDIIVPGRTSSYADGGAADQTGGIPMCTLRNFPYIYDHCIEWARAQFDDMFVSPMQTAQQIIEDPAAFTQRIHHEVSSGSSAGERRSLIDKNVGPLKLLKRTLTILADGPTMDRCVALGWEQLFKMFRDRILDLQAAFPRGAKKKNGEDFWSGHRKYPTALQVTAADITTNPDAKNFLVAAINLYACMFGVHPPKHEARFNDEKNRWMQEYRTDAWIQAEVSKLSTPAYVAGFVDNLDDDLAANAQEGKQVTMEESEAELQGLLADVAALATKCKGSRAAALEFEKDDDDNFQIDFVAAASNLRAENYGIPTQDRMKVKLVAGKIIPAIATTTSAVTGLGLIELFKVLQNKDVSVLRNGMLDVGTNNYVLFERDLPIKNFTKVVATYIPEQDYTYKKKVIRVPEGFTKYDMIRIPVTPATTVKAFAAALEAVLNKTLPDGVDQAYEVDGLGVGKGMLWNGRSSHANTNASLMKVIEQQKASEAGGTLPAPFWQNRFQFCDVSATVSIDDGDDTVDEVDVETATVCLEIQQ

[3] = molecular target: AMP-activated protein kinase, AMPK (Homo sapiens) (UniProt P54646+O43741+P54619+Q9UGJ0+Q9Y478+Q13131+Q9UGI9); assay: AMP-dependent Kinase enzyme assay. An in vitro enzyme assay that detects ADP turnover that is directly proportional to AMPK activity. This uses naive AMPK that is activated during the assay with MK-8722; type: functional; conditions: 30 µM
[4] = molecular target: Sialic acid-binding Ig-like lectin 9 (Homo sapiens) (UniProt Q9Y336); assay: Hs-Siglec9 ALPHAscreen SOP 20170721; conditions: 10 µM
Trypanosoma cruzi = assay: Trypanosoma cruzi phosphomannomutase and mannose-1-phosphate guanylyltransferase assay; type: functional; conditions: 10 µM
[5] = molecular target: T2, Arginase-2, mitochondrial (Homo sapiens) (UniProt P78540); assay: in vitro enzyme assay to detect the production of urea directly proportional to the activity of Arginase II; type: functional; conditions: 33.3 µM; further: in the data most compounds retested in dose-response had high values
T2 sequence (whole entry): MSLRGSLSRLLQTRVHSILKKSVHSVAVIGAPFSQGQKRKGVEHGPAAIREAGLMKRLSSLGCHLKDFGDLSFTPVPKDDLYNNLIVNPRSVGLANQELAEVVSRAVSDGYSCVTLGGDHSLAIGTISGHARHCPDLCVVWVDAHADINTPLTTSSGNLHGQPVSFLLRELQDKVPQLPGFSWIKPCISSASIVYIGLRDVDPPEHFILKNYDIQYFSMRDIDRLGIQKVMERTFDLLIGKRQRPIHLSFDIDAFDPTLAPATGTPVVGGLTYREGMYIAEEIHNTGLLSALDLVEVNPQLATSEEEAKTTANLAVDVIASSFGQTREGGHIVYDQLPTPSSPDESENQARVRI

[6] = molecular target: T3, Proteasome subunit beta (Trypanosoma cruzi) (UniProt O96673); assay: Trypanosoma cruzi proteasome chymotrypsin-like activity (TcProtChymo) assay.; further: in the data most compounds retested in dose-response had high values; type: functional; conditions: 9.37 µM
T3 sequence (whole entry): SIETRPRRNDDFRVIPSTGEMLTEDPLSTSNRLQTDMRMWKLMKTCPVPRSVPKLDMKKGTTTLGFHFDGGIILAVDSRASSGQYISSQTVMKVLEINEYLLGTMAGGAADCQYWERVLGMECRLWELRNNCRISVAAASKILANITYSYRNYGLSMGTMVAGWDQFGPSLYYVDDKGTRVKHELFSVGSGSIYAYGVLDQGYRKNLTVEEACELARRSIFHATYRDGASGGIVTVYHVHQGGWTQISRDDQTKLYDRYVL

Homo sapiens = organism: Homo sapiens; assay: To identify inhibition of the IFN signalling (Jak-Stat) pathway via expression of an eGFP reporter gene under the control of an IFN-stimulated response element (ISRE) containing MxA promoter.; type: functional; conditions: 30 µM
[7] = molecular target: T4, Tyrosyl-tRNA synthetase, putative (Trypanosoma cruzi (strain CL Brener)) (UniProt Q4DSP6); assay: Trypanosoma cruzi tyrosyl tRNA synthetase (TcYRS) _High Tyrosine SOP; type: functional; conditions: 30 µM; further: in the data most compounds retested in dose-response had high values
T4 sequence (whole entry): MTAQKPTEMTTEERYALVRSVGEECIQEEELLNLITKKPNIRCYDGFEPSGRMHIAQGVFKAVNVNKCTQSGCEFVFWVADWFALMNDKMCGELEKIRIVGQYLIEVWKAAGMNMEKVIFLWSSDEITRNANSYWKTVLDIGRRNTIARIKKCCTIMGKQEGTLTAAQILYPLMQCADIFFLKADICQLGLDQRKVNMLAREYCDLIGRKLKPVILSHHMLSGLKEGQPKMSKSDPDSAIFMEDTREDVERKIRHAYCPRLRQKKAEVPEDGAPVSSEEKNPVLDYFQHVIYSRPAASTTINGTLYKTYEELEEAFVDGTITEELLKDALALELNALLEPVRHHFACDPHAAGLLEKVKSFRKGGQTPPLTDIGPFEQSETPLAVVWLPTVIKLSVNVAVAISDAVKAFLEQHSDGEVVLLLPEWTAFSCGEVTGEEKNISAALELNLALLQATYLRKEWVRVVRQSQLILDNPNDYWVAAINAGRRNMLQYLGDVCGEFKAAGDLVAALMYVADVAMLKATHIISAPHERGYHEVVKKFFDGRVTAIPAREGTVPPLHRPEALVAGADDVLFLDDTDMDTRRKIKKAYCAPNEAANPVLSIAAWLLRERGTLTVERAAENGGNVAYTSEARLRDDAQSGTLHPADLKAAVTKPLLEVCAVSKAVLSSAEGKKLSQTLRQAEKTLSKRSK

[8] = molecular target: T4, Tyrosyl-tRNA synthetase, putative (Trypanosoma cruzi (strain CL Brener)); assay: Trypanosoma cruzi tyrosyl tRNA synthetase (TcYRS) SOP; type: functional; conditions: 30 µM
[9] = molecular target: Chromo domain-containing protein 1 (Saccharomyces cerevisiae (strain ATCC 204508 / S288c) (Baker's yeast)) (UniProt P32657); assay: ScCHD-1 Enzyme Inhibition Assay; type: functional; conditions: 30 µM; further: in the data most compounds retested in dose-response had high values
Sequence of Chromo domain-containing protein 1 (Saccharomyces cerevisiae (strain ATCC 204508 / S288c) (Baker's yeast)) (P32657 whole entry, the tested form may be a part): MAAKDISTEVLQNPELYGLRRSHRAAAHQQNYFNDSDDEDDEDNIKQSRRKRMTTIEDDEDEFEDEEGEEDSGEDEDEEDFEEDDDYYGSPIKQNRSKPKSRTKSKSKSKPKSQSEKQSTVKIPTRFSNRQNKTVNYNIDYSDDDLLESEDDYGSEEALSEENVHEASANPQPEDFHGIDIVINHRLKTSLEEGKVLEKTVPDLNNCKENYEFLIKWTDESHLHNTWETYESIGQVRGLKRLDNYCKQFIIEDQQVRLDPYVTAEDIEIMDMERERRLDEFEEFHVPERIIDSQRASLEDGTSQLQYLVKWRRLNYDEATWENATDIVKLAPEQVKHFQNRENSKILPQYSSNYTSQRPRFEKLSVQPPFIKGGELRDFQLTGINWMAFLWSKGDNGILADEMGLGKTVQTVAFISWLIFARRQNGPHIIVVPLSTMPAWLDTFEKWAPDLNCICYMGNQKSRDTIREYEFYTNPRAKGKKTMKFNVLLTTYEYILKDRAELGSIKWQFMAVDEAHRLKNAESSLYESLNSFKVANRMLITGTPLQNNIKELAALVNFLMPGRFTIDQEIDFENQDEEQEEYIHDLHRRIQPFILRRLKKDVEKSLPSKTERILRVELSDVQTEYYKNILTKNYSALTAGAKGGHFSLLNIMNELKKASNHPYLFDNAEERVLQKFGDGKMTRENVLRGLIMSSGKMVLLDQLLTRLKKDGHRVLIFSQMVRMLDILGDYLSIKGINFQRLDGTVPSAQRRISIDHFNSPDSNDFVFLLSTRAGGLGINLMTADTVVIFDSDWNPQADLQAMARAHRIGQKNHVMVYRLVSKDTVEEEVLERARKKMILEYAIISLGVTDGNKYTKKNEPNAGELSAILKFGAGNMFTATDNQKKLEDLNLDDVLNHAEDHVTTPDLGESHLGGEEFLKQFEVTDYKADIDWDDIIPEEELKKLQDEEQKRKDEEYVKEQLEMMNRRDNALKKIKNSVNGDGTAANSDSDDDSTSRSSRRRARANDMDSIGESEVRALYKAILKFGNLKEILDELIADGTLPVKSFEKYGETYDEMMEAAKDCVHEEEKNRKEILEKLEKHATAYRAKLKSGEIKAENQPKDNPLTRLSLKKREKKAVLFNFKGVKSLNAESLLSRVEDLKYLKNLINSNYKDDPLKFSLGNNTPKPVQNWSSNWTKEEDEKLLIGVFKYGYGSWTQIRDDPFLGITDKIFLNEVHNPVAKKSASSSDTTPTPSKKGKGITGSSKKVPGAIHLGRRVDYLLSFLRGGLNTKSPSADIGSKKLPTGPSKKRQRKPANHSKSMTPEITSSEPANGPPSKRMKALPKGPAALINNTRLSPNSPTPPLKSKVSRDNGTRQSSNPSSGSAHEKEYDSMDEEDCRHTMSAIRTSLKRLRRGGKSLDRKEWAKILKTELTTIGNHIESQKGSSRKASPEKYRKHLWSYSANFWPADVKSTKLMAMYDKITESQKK

Sequence of Protein translocase subunit SecA (Escherichia coli (strain K12)) (P10408 whole entry): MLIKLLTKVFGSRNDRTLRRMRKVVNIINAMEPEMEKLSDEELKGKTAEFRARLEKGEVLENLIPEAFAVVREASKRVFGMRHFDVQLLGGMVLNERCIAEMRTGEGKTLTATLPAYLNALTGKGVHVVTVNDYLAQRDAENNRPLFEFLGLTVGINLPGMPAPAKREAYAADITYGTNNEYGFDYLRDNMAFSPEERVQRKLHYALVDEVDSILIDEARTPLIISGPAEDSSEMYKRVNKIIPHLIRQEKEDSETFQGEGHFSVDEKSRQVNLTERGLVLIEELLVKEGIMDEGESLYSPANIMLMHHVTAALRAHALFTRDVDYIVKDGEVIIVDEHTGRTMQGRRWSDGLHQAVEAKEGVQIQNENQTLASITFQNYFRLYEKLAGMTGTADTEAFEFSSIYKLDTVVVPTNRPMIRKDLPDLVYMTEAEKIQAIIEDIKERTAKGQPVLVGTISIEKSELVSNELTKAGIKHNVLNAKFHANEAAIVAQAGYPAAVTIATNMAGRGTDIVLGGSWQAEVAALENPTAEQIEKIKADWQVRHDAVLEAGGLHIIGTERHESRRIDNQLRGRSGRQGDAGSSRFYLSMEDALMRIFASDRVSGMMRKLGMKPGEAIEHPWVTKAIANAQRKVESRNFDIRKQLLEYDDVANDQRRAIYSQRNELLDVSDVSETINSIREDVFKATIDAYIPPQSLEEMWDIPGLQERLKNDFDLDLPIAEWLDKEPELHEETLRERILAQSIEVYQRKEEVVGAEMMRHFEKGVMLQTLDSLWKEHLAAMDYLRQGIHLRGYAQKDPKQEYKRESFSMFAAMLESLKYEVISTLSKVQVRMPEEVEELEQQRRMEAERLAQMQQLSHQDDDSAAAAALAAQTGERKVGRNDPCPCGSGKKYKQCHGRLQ
Sequence of Sialic acid-binding Ig-like lectin 9 (Homo sapiens) (Q9Y336 whole entry): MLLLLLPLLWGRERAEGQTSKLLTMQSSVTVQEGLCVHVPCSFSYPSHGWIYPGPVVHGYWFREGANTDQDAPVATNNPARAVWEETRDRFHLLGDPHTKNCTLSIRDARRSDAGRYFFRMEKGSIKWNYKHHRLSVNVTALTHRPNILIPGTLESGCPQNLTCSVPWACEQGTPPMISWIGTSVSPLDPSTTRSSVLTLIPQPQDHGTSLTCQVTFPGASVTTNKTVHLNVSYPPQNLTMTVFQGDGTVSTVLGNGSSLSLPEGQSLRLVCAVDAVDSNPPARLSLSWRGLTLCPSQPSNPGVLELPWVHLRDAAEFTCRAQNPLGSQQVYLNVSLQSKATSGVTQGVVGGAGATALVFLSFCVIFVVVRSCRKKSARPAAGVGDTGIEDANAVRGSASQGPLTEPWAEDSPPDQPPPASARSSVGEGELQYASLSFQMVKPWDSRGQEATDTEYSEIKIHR

Compound | Percent Effect [1] [%] | Percent Effect [2] [%] | Percent Effect [3] [%] | Percent Effect [4] [%] | Percent Effect (Trypanosoma cruzi) [%] | Percent Effect [5] [%] | Percent Effect [6] [%] | Percent Effect (Homo sapiens) [%] | Percent Effect [7] [%] | Percent Effect [8] [%] | Percent Effect [9] [%]
CCN(Cc1ccc2c(c1)OCO2)Cc1nc(C)no1 | 2.35 | 18.9 | -7.63 | -8.65 | -8.96 | 2.4 | 14.9 | 18.6 | 4.43 | 6.17 | -4.89
CC(C)c1nc(C2CCCN(C(=O)Cc3cccnc3)C2)no1 (stereo unspecified) | -0.76 | 16.2 | -13.3 | -2.67 | -10.3 | -1.6 | 2.16 | 25.4 | 5.42 | 6.17 | -2.89
COc1ccc(CN2CCCC(Nc3cccc(F)c3)C2)cc1O (stereo unspecified) | -3.14 | 0 | -3.77 | -2 | -0.293 | -0.744 | -5.06 | 53.9 | 2.15 | 6.17 | 1.38
COc1cc(C(=O)N2CCC(c3n[nH]c(C4CC4)n3)CC2)ccc1C | -4.66 | -1.27 | 6.11 | -3.19 | -1.33 | 2.37 | -0.686 | 8.43 | 1.04 | -2.53 | -30.5
CCc1nc2n(n1)CC(NCc1nc(C)ccc1O)CC2 (stereo unspecified) | -5.74 | 7.89 | 1.61 | 1.6 | 5.16 | -2.37 | 5.85 | -1.01 | 0 | 10.4 | -1.98
Cc1occc1C(=O)N1CCc2ncnc(-c3cnn(C)c3)c2CC1 | -2.67 | -5.41 | -4.37 | 0.728 | 6.75 | -1.24 | 4.21 | 4.88 | 1.07 | 3.7 | -4.52
CO[C@H]1CCN(Cc2cnn(C)c2)[C@@H]2CN(Cc3cccnc3)C[C@H]12 | -0.848 | 12 | 6.27 | -3.02 | -3.93 | -8.63 | 9.06 | -3.47 | 2.12 | 5.13 | -7.83
Cc1ccc(O)c(CNC2CCc3nc(C(C)C)nn3C2)n1 (stereo unspecified) | -9.46 | 13.2 | 2.66 | 6.11 | 3.02 | -5.92 | 8.15 | -5.66 | 1.06 | 10.4 | -14.7
CCc1ccc(OCC(O)CN2CCN(S(C)(=O)=O)CC2)cc1 (stereo unspecified) | -7.02 | 7.79 | 3.94 | -12.9 | -6.56 | -3.58 | 3.96 | 16 | 0.952 | 2.35 | -21.6
CCc1nccn1C1CCCN(C(=O)c2ccc3[nH]cnc3c2)C1 (stereo unspecified) | -7.22 | 2.63 | 2.64 | 2.2 | 5.36 | 1.18 | 9.3 | 7.56 | 8.51 | 10.4 | -0.611
COCc1noc(C2(c3ccc(OC)cc3)CCOCC2)n1 | -3.44 | 5.41 | 0.468 | 6.74 | -0.386 | 2.86 | 14.1 | 9.88 | 3.7 | 17.1 | -2.16
